About 83,000 compounds went through this panel and 20% of them were active in at least one assay; those are over-represented in the sample as a whole.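 96-well plates, one dose, 48 hours. Percent growth reported; active if below 10.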 Unmarked numbers belong to inactive results. Active and inactive are the calls of the source.

Assay in all cases: NCI-60 one-dose screen, 48 h (100 = growth as untreated, 0 = no growth, -100 = all killed)
The test system of assay [1] is HCT-15 colon. The conditions noted are these: 10 µM unless noted.
For assay [2], the system named is HT29 colon. The note with it: 10 µM unless noted.
Assay [3] has as its system SNB-75 CNS. The conditions noted are these: 10 µM unless noted.
Assay [4] deals with SNB-19 CNS. The conditions noted are these: 10 µM unless noted.
Assay [5] deals with U251 CNS. The conditions noted are these: 10 µM unless noted.
Assay [6] has as its system PC-3 prostate. The conditions noted are these: 10 µM unless noted.
Assay [7] relates to SK-MEL-5 melanoma. The note with it: 10 µM unless noted.
Assay [8] relates to UACC-62 melanoma. The conditions noted are these: 10 µM unless noted.
The subject of assay [9] is SK-MEL-2 melanoma. The note with it: 10 µM unless noted.
For assay [10], the system named is EKVX NSCLC. The conditions noted are these: 10 µM unless noted.
Assay [11] relates to SN12C renal. The note with it: 10 µM unless noted.
In assay [12] the test system is UO-31 renal. The conditions noted are these: 10 µM unless noted.
The test system of assay [13] is TK-10 renal. The note with it: 10 µM unless noted.
The test system of assay [14] is CAKI-1 renal. The note with it: 10 µM unless noted.
The subject of assay [15] is A498 renal. The conditions noted are these: 10 µM unless noted.
The test system of assay [16] is CCRF-CEM leukemia. The note with it: 10 µM unless noted.
In assay [17] the test system is MOLT-4 leukemia. The conditions noted are these: 10 µM unless noted.
Assay [18] deals with LOX IMVI melanoma. The conditions noted are these: 10 µM.
The test system of assay [19] is SK-MEL-28 melanoma. The note with it: 10 µM unless noted.
The test system of assay [20] is ACHN renal. The note with it: 10 µM unless noted.

Regarding `Nc1c(O)c(S(=O)(=O)O)c(O)c2c1C(=O)c1ccccc1C2=O`, the growth in assay [1] was 15.9%; in assay [2], 14%; in assay [3] it was 24.7%; in [4], 26.2%; in assay [5] it was 20.2%; in assay [6], 23.8%. For the same molecule, the growth was 5.72% (active) in assay [7]; 34.6% in assay [8]; 6.13% (active) in assay [9]; 33.8% in [10]; 28.1% in [11]; 12.2% in assay [12]. For the same molecule, the growth in [13] is 21.7%; in assay [14], 13.5%; in assay [15], 5.41% (active); in assay [16] it was 28%; in assay [17], 5.87% (active).

As for `COc1cc(-c2ccc(NC(=O)CC(C)=O)c(OC)c2)ccc1NC(=O)CC(C)=O`, the growth is 96.7% in assay [1]; 107% in assay [2]; 82.2% in assay [3]; 101% in assay [4]; 89.6% in assay [5]; 95.1% in assay [6]. The growth in [7] is 98.1%; in assay [18], 96.7%; in assay [19], 111%; in [9] it was 108%; in assay [10], 108%; in assay [11], 104%. Further, the growth is 86.3% in assay [12]; 115% in [13]; 88.6% in assay [20]; 97% in assay [14]; 110% in assay [15]; 100% in assay [16]. Moreover, the growth in [17] was 89.5%.

As to `N#Cc1ccc(OC(=O)Nc2c(Cl)cc(Cl)cc2Cl)cc1`, the growth in assay [1] was 107%; in assay [2], 104%; in assay [3], 127%; in assay [4], 99.5%; in assay [5], 104%; in assay [6], 99.5%. The growth in assay [7] is 97.2%; in assay [8], 102%; in [19] it was 104%; in [9], 118%; in assay [10] it was 107%; in assay [11] it was 98.2%. The growth in assay [12] is 83.1%; in assay [13], 104%; in assay [20], 104%; in [14] it was 89.7%; in assay [16], 99.3%; in assay [17], 111%.

For the molecule `COc1ccc(C)cc1NC(=O)SC(C)C`, the growth was 102% [100 µM] in [1]; 104% [100 µM] in [2]; 82.4% [100 µM] in [3]; 99% [100 µM] in [4]; 104% [100 µM] in assay [5]; 96.7% [100 µM] in assay [6]. The growth in [7] was 96.3% [100 µM]; in assay [8] it was 87.5% [100 µM]; in assay [19], 102% [100 µM]; in assay [9], 102% [100 µM]; in assay [10], 102% [100 µM]; in [11], 96.6% [100 µM]. Moreover, the growth in assay [12] was 82.9% [100 µM]; in [13], 128% [100 µM]; in [20] it was 100% [100 µM]; in assay [14], 95.5% [100 µM]; in assay [16] it was 106% [100 µM]; in [17] it was 106% [100 µM].

For the molecule `c1cc(CNCCNCc2ccncc2)ccn1`, the growth in [1] was 110%; in assay [2], 109%; in assay [3], 92.5%; in assay [4], 104%; in [5] it was 101%; in assay [6], 92.1%. Besides, the growth was 107% in [7]; 101% in assay [8]; 101% in assay [19]; 104% in assay [9]; 99.6% in [10]; 98.5% in assay [11]. The growth in assay [12] is 83.7%; in assay [13] it was 105%; in assay [20], 109%; in assay [14] it was 91.3%; in assay [15], 116%; in assay [16], 89.5%. In addition, the growth in assay [17] is 84.1%.

`Cc1onc(-c2c(F)cccc2Cl)c1-c1ncc(-c2ccc(Br)cc2)o1`: the growth in assay [1] was 17.7%; in assay [2], 24.9%; in assay [3], 65.8%; in assay [4], 42.9%; in assay [5], 39.6%; in [6], 41%. For the same molecule, the growth in assay [7] was 10.8%; in assay [8], 34%; in assay [19] it was 50.3%; in assay [9], 74.8%; in assay [10] it was 46%; in assay [11], 34%. Further, the growth in [12] was -0.651% (active); in [13], 46.8%; in [20], 32.8%; in assay [14] it was 33.1%; in assay [15] it was 86.4%; in assay [16], 39.5%. The growth in assay [17] was 16.9%.

For `S=C(NCc1ccccc1)N1CCC(CCCC2CCN(C(=S)NCc3ccccc3)CC2)CC1`, the growth is 99.8% in [1]; 95.9% in assay [2]; 101% in assay [3]; 94.5% in assay [4]; 98.3% in assay [5]; 89.5% in assay [6]. The growth in assay [7] was 58.8%; in [8], 79.1%; in assay [19], 119%; in assay [9] it was 114%; in assay [10] it was 83.5%; in assay [11], 96.8%. In addition, the growth in assay [12] is 84.4%; in assay [13], 108%; in assay [20] it was 93.1%; in assay [14] it was 86.6%; in assay [15], 121%; in [16], 88.8%. The growth in assay [17] was 88.5%.

On to `O=C(O)c1cc(I)ccc1O`, for which the growth was 101% in assay [1]; 104% in [2]; 81.8% in [3]; 93.1% in assay [4]; 100% in assay [5]; 104% in assay [6]. Also, the growth in assay [7] is 103%; in assay [18], 92%; in assay [19] it was 113%; in assay [9] it was 107%; in assay [10], 100%; in assay [11], 95.3%. The growth was 90.7% in [12]; 93.3% in assay [13]; 97.6% in assay [20]; 103% in assay [14]; 126% in assay [15]; 99.3% in assay [16]. Also, the growth in [17] is 108%.

The record behind these values is PubChem BioAssay (NCI).
